In all, about 360,000 compounds went through this assay and about 1,400 (0.39%) were called active. The entries come from a sample that favours actives as a whole. Values without a mark were called inactive. Rule as the data show it: active = inhibition above about 5% (passing the limit was not always enough); inactive = the rest.
molecular target: Tyrosine-protein kinase ABL1 (Homo sapiens) + Ras and Rab interactor 1 (Homo sapiens) (UniProt P00519+Q13671); experiment: disruptors of human Abl and Rin1 association – biochemical, TR-FRET, primary screen (AID 588664); conditions: TR-FRET Rin1/Abl binding, at 7.35 µM, hits give high values
Sequence (P00519 whole entry, looked up): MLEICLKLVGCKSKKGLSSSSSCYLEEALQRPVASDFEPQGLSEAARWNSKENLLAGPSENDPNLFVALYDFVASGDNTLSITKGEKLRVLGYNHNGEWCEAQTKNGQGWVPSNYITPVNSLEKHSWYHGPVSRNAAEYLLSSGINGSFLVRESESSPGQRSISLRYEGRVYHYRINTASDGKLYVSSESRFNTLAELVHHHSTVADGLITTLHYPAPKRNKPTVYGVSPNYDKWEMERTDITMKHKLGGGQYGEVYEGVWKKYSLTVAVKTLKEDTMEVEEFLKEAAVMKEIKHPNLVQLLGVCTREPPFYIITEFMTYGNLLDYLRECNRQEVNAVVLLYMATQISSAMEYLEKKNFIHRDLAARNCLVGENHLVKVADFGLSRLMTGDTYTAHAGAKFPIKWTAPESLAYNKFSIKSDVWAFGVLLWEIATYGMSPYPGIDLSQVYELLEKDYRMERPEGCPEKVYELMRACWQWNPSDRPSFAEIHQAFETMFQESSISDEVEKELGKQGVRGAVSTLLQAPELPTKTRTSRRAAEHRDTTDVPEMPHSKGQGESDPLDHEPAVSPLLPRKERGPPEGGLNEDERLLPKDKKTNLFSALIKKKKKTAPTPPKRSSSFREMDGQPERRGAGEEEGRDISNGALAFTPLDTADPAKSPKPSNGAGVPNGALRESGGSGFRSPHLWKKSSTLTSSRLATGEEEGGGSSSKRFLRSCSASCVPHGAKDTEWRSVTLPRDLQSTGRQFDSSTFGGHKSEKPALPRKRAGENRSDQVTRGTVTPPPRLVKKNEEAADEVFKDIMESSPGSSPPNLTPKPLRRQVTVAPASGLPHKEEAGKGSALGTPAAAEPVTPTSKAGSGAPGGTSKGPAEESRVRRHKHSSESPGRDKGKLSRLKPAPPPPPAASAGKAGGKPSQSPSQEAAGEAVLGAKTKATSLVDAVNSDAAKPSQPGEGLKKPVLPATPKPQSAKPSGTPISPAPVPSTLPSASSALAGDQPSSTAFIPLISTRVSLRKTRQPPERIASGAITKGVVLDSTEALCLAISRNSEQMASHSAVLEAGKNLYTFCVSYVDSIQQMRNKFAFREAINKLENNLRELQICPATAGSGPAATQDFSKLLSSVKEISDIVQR
Sequence (Q13671 whole entry, looked up): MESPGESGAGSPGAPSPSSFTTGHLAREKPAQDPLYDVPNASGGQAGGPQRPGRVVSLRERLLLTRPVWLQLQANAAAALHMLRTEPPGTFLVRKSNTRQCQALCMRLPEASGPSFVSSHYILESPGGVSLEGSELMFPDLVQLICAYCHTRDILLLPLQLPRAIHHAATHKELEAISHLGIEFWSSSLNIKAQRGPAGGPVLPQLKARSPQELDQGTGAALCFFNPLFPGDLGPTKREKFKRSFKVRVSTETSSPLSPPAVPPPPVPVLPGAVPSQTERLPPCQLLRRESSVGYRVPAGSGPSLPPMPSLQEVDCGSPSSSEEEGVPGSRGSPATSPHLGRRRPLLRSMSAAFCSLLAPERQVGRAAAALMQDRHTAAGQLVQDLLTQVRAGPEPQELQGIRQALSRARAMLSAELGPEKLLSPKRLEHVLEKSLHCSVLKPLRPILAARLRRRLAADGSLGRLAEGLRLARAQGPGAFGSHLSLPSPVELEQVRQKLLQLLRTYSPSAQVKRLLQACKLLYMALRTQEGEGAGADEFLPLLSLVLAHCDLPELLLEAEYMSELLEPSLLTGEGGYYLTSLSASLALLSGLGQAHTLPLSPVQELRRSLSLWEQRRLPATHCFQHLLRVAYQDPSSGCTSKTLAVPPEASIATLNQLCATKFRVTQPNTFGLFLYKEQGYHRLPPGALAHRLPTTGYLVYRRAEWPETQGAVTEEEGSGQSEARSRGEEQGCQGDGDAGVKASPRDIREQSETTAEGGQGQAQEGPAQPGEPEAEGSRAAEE

SMILES	inhibition
C/C=C/C(=O)Nc1nnc(C(C)C)s1	-0.75%
C#CCN(N(C)c1ncc(C(F)(F)F)cc1Cl)S(=O)(=O)c1ccc2ccccc2c1	0.28%
Nc1ncnc2c1ncn2[C@@H]1O[C@H](CNS(=O)(=O)c2ccc(-c3ccno3)s2)[C@@H](O)[C@H]1O	-1.25%
CN(C)c1ccc(/C=N/NC(=O)C(O)c2ccc(Br)cc2)cc1 (stereo unspecified)	0.79%
Cc1cccc(C)c1NC(=O)CN1CCN(c2ccc(F)cc2)CC1	2.38%
COc1ccccc1C(CNC(=O)c1ccc(C)c(S(=O)(=O)N2CCCCC2)c1)N(C)C (stereo unspecified)	1.36%
Cc1ccccc1C(=O)N1CCC(C(=O)Nc2ccc(S(=O)(=O)N(C)C(C)C)cc2)CC1	14.6% (active)
Cc1ccc(-n2c(SCC(=O)NCc3ccc4c(c3)OCO4)nnc2-c2cccnc2)c(C)c1	8.97% (active)
COc1ccc(CNC(=O)c2c[nH]c3c(OC)cc(OC)cc3c2=O)cc1	-2.41%
CCc1cc2c(NC(Cc3ccccc3)C(=O)O)ncnc2s1 (stereo unspecified)	-0.92%
O=c1ccc2c(-c3ccccc3S(=O)(=O)O)c3ccc(O)c(O)c3oc-2c1O	52.3% (active)
CSc1ccc(/C=C/C(=O)NC23CC4CC(CC(C4)C2)C3)cc1	-0.46%
CN(C)c1ccc(N/C=C/C(=O)C(F)(F)F)cc1	7.5% (active)
CCOc1ccc(-n2c(SCC(=O)NC3CCS(=O)(=O)C3)nnc2-c2cccnc2)cc1 (stereo unspecified)	5.73% (active)
O=C(Oc1c(-c2ccco2)oc2ccccc2c1=O)c1cccnc1	0.23%
CN1CCN(C(CNS(=O)(=O)c2cccs2)c2cccnc2)CC1 (stereo unspecified)	1.76%
O=C(CNCc1ccco1)Nc1cc(S(=O)(=O)N2CCOCC2)ccc1N1CCCC1	5.51% (active)
CSc1ncnc2c1ncn2CCCNCc1ccco1	-1.36%
CN(C(=O)c1cccc(NC(=O)Cc2ccc(NC(=O)C3CCN(C(=O)C4CCCCC4)CC3)cc2)c1)C1CCC1	0.86%
CC1(C(=O)Nc2cccc3c2CCCC3)CCN1C(=O)C1(c2ccccc2)CC1 (stereo unspecified)	1.83%
COc1cccc(COC(=O)C2CCN(S(=O)(=O)c3ccc(Cl)cc3)CC2)c1OC	3.29%
CCOC(=O)N1CCC(NC(=O)CCc2ccccc2)CC1	-0.75%
CN(CC(=O)Nc1ccc(S(=O)(=O)N2CCCC2)cc1)Cc1ccc(Cl)c(Cl)c1	-4.78%

SMILES	inhibition
CCOC1CCCCC1NS(=O)(=O)c1ccc(Cl)cc1 (stereo unspecified)	-1.9%
COc1ccccc1NC(=O)CSc1nnc(-c2ccoc2C)n1CCc1ccccc1	4.08%
COc1cc(C(=O)N/C(=C\c2cn(C)c3ccccc23)C(=O)N2CCOCC2)cc(OC)c1OC	3.65%
Cc1cc(=O)n2nc(N3CCCC(C(=O)N4CCN(C)CC4)C3)sc2n1 (stereo unspecified)	1.05%
O=c1c2c(nc3n1CCCCC3)sc1c(O)cccc12	12.3% (active)
CCCCC(=O)NC(c1ccc(OC)c(OC)c1)c1ccc2cccnc2c1O (stereo unspecified)	-0.15%
CCCS(=O)(=O)Nc1c(C(=O)O)[nH]c2ccccc12	0.58%
C=CCn1c2ccccc2c2nnc(SC(CC)C(=O)Nc3nc(C)c(C(=O)OCC)s3)nc21 (stereo unspecified)	2.82%
O=C(Nc1ccc(OC(F)(F)F)cc1)c1ccc2c(c1)no[n+]2[O-]	6.4% (active)
CCc1nnc(NC(=O)C2CCN(C(=O)c3ccccc3C)CC2)s1	-1.24%
O=C(CSc1nc(C2CC2)nc2ccccc12)Nc1cccc(O)c1	-0.76%
CC(=O)NC(c1cccs1)c1cc(Br)c2cccnc2c1O (stereo unspecified)	14.8% (active)
CCOC(=O)c1cn[nH]c1NC(=S)Nc1ccccc1	-0.64%
O=C(CN1CCN(c2ccc(Cl)cc2)CC1)NCc1cccs1	-1.08%
CCOc1cc(C(=S)N2CCOCC2)ccc1O	-1.01%
COc1ccc(Cl)cc1-n1c(=S)sc2c(=O)n(-c3ccc(F)cc3)c(SCC(=O)O)nc21	3.75%
COc1ccc(-c2c(C)nn3c(N4CCC(C(=O)N5CCCCC5)CC4)cc(C)nc23)cc1OC	-0.97%
COc1cc(C(=S)N2CCOCC2)ccc1O	11% (active)
CCCn1c(N)c(C(=O)CSc2nnc3n2CCCCC3)c(=O)[nH]c1=O	6.59%
CCOC(=O)CN1CCC(c2ccccc2)CC1	1.17%
OCCNc1nc2ccccc2n1-c1ncnc2sc3c(c12)CCC3	-1.62%
COCCNc1nc(-n2nc(C)cc2C)nc2sc3c(c12)CCCC3	-2.91%
C=CCN(C(=O)Cn1ncc2c1-c1cc(C)ccc1OC2)c1ccccc1	2.13%

SMILES	inhibition
CCOC(=O)N1CCN(C(=O)c2cn(C)c3ccc(S(=O)(=O)N(CC)CC)cc3c2=O)CC1	-0.08%
C[C@@H]1CN([C@@H](C)CO)C(=O)CCCn2nncc2CO[C@H]1CN(C)C(=O)Nc1ccc(C(F)(F)F)cc1	-1.77%
Cc1ccccc1N1CCN(C(=O)c2cccnc2)CC1	1.88%
CSc1ncnc2c1ncn2CC(=O)C1CCC2C3CCC4=CC(=O)CCC4(C)C3CCC12C (stereo unspecified)	13.2% (active)
COc1ccccc1C(=O)COC(=O)CSCC(=O)Nc1cc(C)on1	-2.09%
CN(C)c1ccc(CNC(=O)CN2C(=O)COc3ccc(S(=O)(=O)N4CCCC4)cc32)cc1	2.18%
CC(C)(C)c1ccc(Cn2nnc3c(=O)[nH]c(C4CCCN(C(=O)c5ccco5)C4)nc32)cc1 (stereo unspecified)	0.48%
Cc1ccc(C2CC(c3cccc(Br)c3)n3nc(N)nc3N2)cc1 (stereo unspecified)	1.76%
COC(=O)c1ccc(NC(=O)CN(c2ccc(C)cc2)S(=O)(=O)c2c(C)n[nH]c2C)cc1	3.33%
O=C(COc1ccc(S(=O)(=O)NCc2ccccc2)cc1)N1CCOCC1	-6.66%
CCN1CCN(c2cc3nc(C)n(Cc4ccccc4)c(=O)c3cc2NC(=O)c2ccccc2F)CC1	-0.45%
Nc1cc(=O)c2[nH]cnc2[nH]1	16.4% (active)
NC(=O)C1CCN(C(=O)c2cn(-c3ccccc3)nc2-c2cccnc2)CC1	2.02%
COc1cccc(-n2c(SCC(=O)NC3CCS(=O)(=O)C3)nc3ccccc3c2=O)c1 (stereo unspecified)	-0.16%
CCOC(=O)Cc1ncccc1C(=O)Nc1ccc(OC(F)(F)F)cc1	-0.49%
CC(C)CNS(=O)(=O)c1ccc(OCC(=O)Nc2ccc3c(c2)OCO3)c(Cl)c1	-2.64%
O=Nc1c(O)cc(O)c2ccccc12	12.5% (active)
CCc1nnc(NC(=O)CSc2nc3ccccc3c(=O)n2CCCOC)s1	2.09%
Cc1nn(C)c(Cl)c1CN1CCC(Oc2ccc(C(=O)N3CCCC3)cc2)CC1	-0.88%
CCOC(=O)C(CCOc1cccc(CC)c1)C(=O)OCC	0.47%
CCc1ccc(C(=O)NNC(=O)C2CCN(c3ncnc4sc(C)c(C)c34)CC2)cc1	-0.76%
COc1ccc(C)cc1NC(=S)N1CCOCC1	-0.53%
C=CCn1c2ccccc2c2nnc(SCc3[nH]c(=O)[nH]c3C(=O)CCCCC(=O)OCC)nc21	59.4% (active)

SMILES	inhibition
O=C1CC(Cc2ccccc2)C(=O)N1c1ccc(Cl)cn1 (stereo unspecified)	-3.26%
O=S1(=O)CCN(C2CCCCCCCCCCC2)CC1	1.94%
O=C(c1ccc(-n2cnnn2)cc1)N1CCN(C(c2ccccc2)c2ccccc2)CC1	1.41%
O=C(NC(=S)Nc1ccc(S(=O)(=O)Nc2ncccn2)cc1)c1cccc(Br)c1	-0.5%
Cc1ccccc1CN1C[C@@H]2C[C@@H](c3cn(C)nc3-c3ccccc3)N3CCC[C@@]23C1=O	-1.71%
CC(NS(=O)(=O)c1ccc(OCC(=O)N2CCCC2)cc1)c1ccccc1 (stereo unspecified)	1.07%
O=C(CCNC(=O)c1ccc([N+](=O)[O-])cc1)NC1CCCCC1	-2.29%
CN(CC(=O)Nc1ccc(F)cc1)CC(=O)Nc1ccc(Cl)c(S(=O)(=O)N2CCOCC2)c1	5.07% (active)
COc1cccc2c(O)cc(=O)n(C)c12	-0.91%
COc1ccc(S(=O)(=O)N2CCCCC2)cc1NC(=O)COc1ccccc1	0.41%
CNC(=S)NNC(=O)c1ccc(N(C)C)cc1	0.47%
CS(=O)(=O)N1CCN(C(=O)CSc2ccccc2)CC1	2.46%
CC(C)CNC(=O)CC(c1ccccc1)c1c(O)ccc2ccccc12 (stereo unspecified)	-0.65%
NS(=O)(=O)c1ccc(CCNC(=O)Nc2ccc(Cl)cc2)cc1	7.48% (active)
Cc1ccccc1CN1CCN(CC(=O)NCc2ccccn2)C1=O	-1.59%
Cc1ccccc1-c1nnc(SCC(=O)NCc2ccc3c(c2)OCO3)n1C	0.29%
C[C@@H]1CN([C@@H](C)CO)S(=O)(=O)c2ccc(-c3ccc(C(=O)N(C)C)cc3)cc2O[C@@H]1CN(C)Cc1ccccc1C(=O)O	-1.93%
CC1=C[C@H]2Cc3cc(C)cc(C)c3S(=O)(=O)[C@@H]2C=C1	3.36%
Fc1ccc(-c2ccc(CNCc3ccccn3)o2)cc1Cl	-2.17%
O=C(Nc1ccc2c(c1)[C@@H]1C[C@@H](CC(=O)N3CCCCC3)O[C@@H](CO)[C@@H]1O2)NC1CCCCC1	2.19%
Cc1noc(C)c1-c1nc(CSc2ccc(Cl)cc2)no1	-1.19%
Cc1ccc(C(NC(=O)C2CCN(CCOc3ccc(Cl)cc3Cl)CC2)c2ccccn2)cc1 (stereo unspecified)	9.27% (active)

Reference: PubChem BioAssay AID588664 (The Scripps Research Institute Molecular Screening Center, 2011)
